Test results taken from PubChem BioAssay (NCI).
About 79,000 compounds went through this panel and 15% of them were active in at least one assay; those are over-represented in the sample as a whole. The source made the active and inactive calls. Cut-off read from the data, not from the text of the source: active = growth inhibition above about 70%; inactive = the rest. *1 amine or outer side, *2 acyl side, *3 side chain or, on linkers, in order; H or OH if unused. Where a SMILES comes first, the peptide text is derived from it. Bridges are numbered along the chain shown (N, C = ends). Roman numbers before positions name the chains, in order. [ ]: non-standard residue; d: D form. Actinocin(9to1) = Cc1c2oc3c(C)ccc(C(=O)[*:1])c3nc-2c(C(=O)[*:2])c(N)c1=O; NMeV = CN[CH](C(=O)O)C(C)C; Pip = O=C(O)[CH]1CCCCN1; Sar = CNCC(=O)O

Legend:
[1] = NCI Yeast Anticancer Drug Screen. Data for the rad50 strain (AID 155);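 note: 0% = growth of vehicle-only cultures of the same strain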; details: S. cerevisiae rad50 strain growth inhibition, hits give high values
Summary of the method: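 Yeast carrying a defined DNA repair defect were exposed to test compounds, and growth was compared with vehicle-treated controls to give percent inhibition.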

[2] = NCI Yeast Anticancer Drug Screen. Data for the mec2-1 strain (AID 157); details: S. cerevisiae mec2-1 strain, hits give high values
Summary of the method: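 Vehicle-treated cultures served as reference for growth inhibition of compound-exposed mec2-1 yeast.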

[3] = NCI Yeast Anticancer Drug Screen. Data for the sgs1 mgt1 strain (AID 161);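 note: 0% = growth of cultures given vehicle only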; details: S. cerevisiae sgs1 mgt1 strain, hits give high values
Summary of the method: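 Test agents were incubated with a DNA-repair-mutant yeast strain. Growth was then read and compared against vehicle-treated controls.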

[4] = NCI Yeast Anticancer Drug Screen. Data for the cln2 rad14 strain (AID 165);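 note: 0% = growth equal to vehicle treated cultures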; details: S. cerevisiae cln2 rad14 strain, hits give high values
Summary of the method: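 Each compound was tested on cln2 rad14 yeast. Inhibition of growth was calculated against vehicle-exposed controls.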

[5] = NCI Yeast Anticancer Drug Screen. Data for the bub3 strain (AID 167); details: S. cerevisiae bub3 mutant strain, hits give high values
Summary of the method: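 Compounds were applied to a genetically altered yeast strain carrying a cell-cycle control defect. Growth inhibition was scored against vehicle-treated controls.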

[6] = NCI Yeast Anticancer Drug Screen. Data for the mlh1 rad18 strain (AID 175); details: S. cerevisiae mlh1 rad18 strain growth inhibition, hits give high values
Summary of the method: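 Vehicle-treated cultures served as the reference for growth inhibition in a yeast strain carrying DNA damage repair alterations exposed to each compound.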

[7] = at 5.0 µM (retest, dose inferred, filed as 0.5)
[8] = at 50.0 µM (retest, dose inferred, filed as 5.0)

Measured: growth inhibition

O=[N+]([O-])C1CCCC(C2=CSC3CCCCC3N2)C1 (configuration not stated)
active: [2]; at 50.0 µM 80.8% | [5]; at 50.0 µM 86%
inactive: [1]; [7] 5% | [1]; [8] -7% | [1]; at 50.0 µM 48.2% | [2]; [7] -21% | [2]; [8] 10% | [3]; [7] -26% | [3]; [8] -2% | [3]; at 50.0 µM 63.4% | [4]; [7] -4% | [4]; [8] 16% | [4]; at 50.0 µM 11.1% | [5]; [7] 1% | [5]; [8] 29% | [6]; [7] -24% | [6]; [8] 36% | [6]; at 50.0 µM 37.9%

O=C1c2ccc(O)cc2C(=O)c2c1ccc(O)c2O
active: [1]; [8] 97% | [1]; at 50.0 µM 76% | [2]; [8] 95% | [3]; [8] 96% | [3]; at 50.0 µM 83% | [4]; [8] 73% | [5]; [8] 94% | [5]; at 50.0 µM 76.9% | [6]; [8] 97% | [6]; at 50.0 µM 77.4%
inactive: [1]; [7] 28% | [2]; [7] 26% | [2]; at 50.0 µM 67.3% | [3]; [7] 46% | [4]; [7] 9% | [4]; at 50.0 µM 41.3% | [5]; [7] 37% | [6]; [7] 45%

O=c1cc(Cl)c(Cl)nn1-c1ccccc1
active: [1]; [8] 80% | [1]; at 50.0 µM 89.2% | [2]; [8] 75% | [3]; [8] 71% | [4]; at 50.0 µM 71.8% | [5]; [8] 84% | [6]; [8] 86%
inactive: [1]; [7] 9% | [2]; [7] 12% | [2]; at 50.0 µM 50.5% | [3]; [7] 7% | [3]; at 50.0 µM 40.3% | [4]; [7] 6% | [4]; [8] 60% | [5]; [7] 4% | [5]; at 50.0 µM 45.5% | [6]; [7] 2% | [6]; at 50.0 µM 41.2%

Cc1cccc(Cc2cccc(Cl)c2)c1O
active: [1]; [8] 95% | [1]; at 50.0 µM 99.3% | [2]; [8] 98% | [2]; at 50.0 µM 99.8% | [3]; [8] 89% | [3]; at 50.0 µM 99.6% | [4]; [8] 90% | [4]; at 50.0 µM 99% | [5]; [8] 94% | [5]; at 50.0 µM 99.1% | [6]; [8] 96% | [6]; at 50.0 µM 98.9%
inactive: [1]; [7] -1% | [2]; [7] -1% | [3]; [7] 3% | [4]; [7] -4% | [5]; [7] -9% | [6]; [7] 8%

O=C(O)c1ccc(NCc2c(O)ccc3ccccc23)cc1
inactive: [1]; [7] 5% | [1]; [8] 26% | [1]; at 50.0 µM 4% | [2]; [7] 9% | [2]; [8] 29% | [2]; at 50.0 µM 17.4% | [3]; [7] 11% | [3]; [8] 15% | [3]; at 50.0 µM 45.2% | [4]; [7] -3% | [4]; [8] 15% | [4]; at 50.0 µM -13.9% | [5]; [7] 4% | [5]; [8] 28% | [5]; at 50.0 µM 48.1% | [6]; [7] 9% | [6]; [8] 26% | [6]; at 50.0 µM 19.1%

CNC(=O)OCc1c(COC(=O)NC)c(-c2ccc(Cl)c(Cl)c2)n2c1Cc1ccccc1C2
active: [1]; [8] 97% | [1]; at 50.0 µM 88.7% | [2]; [8] 98% | [2]; at 50.0 µM 92.2% | [3]; [8] 85% | [3]; at 50.0 µM 88.8% | [4]; at 50.0 µM 90.8% | [5]; [8] 97% | [5]; at 50.0 µM 88.1% | [6]; [8] 97% | [6]; at 50.0 µM 87%
inactive: [1]; [7] -18% | [2]; [7] -21% | [3]; [7] -6% | [4]; [7] 8% | [4]; [8] 63% | [5]; [7] -23% | [6]; [7] -11%

CCN(CC)P(=S)(c1ccccc1CCP(=S)(c1ccccc1)c1ccccc1)N(CC)CC
active: [1]; at 50.0 µM 91.2% | [2]; at 50.0 µM 98.6% | [3]; at 50.0 µM 97.6% | [4]; at 50.0 µM 96.8% | [6]; at 50.0 µM 97.1%
inactive: [1]; [7] -6% | [1]; [8] 34% | [2]; [7] -3% | [2]; [8] 21% | [3]; [7] -6% | [3]; [8] 62% | [4]; [7] -1% | [4]; [8] 11% | [5]; [7] -2% | [5]; [8] 41% | [5]; at 50.0 µM 59.6% | [6]; [7] -4% | [6]; [8] 32%

Cc1c2oc3c(C)ccc(C(=O)NC4C(=O)NC(C(C)C)C(=O)N5CCCCC5C(=O)N(C)CC(=O)N(C)C(C(C)C)C(=O)OC4C)c3nc-2c(C(=O)NC2C(=O)NC(C(C)C)C(=O)N3CCCCC3C(=O)N(C)CC(=O)N(C)C(C(C)C)C(=O)OC2C)c(N)c1=O (configuration not stated) (I: TV[Pip][Sar][NMeV] / II: TV[Pip][Sar][NMeV]; ester I:1-I:C, II:1-II:C; linker I:N-II:N via Actinocin(9to1); configuration not given here)
active: [1]; [8] 91% | [5]; [8] 80% | [5]; at 50.0 µM 73.6% | [6]; [8] 79%
inactive: [1]; [7] -11% | [1]; at 50.0 µM 69.4% | [2]; [7] -22% | [2]; [8] 43% | [2]; at 50.0 µM 48.3% | [3]; [7] 7% | [3]; [8] 28% | [3]; at 50.0 µM 59.4% | [4]; [7] 6% | [4]; [8] 64% | [4]; at 50.0 µM 29.3% | [5]; [7] 0% | [6]; [7] 10% | [6]; at 50.0 µM 45.6%

Nc1cccc2c1[nH]c(=O)c1ccccc12
inactive: [1]; [7] 7% | [2]; [7] 5% | [2]; [8] 31% | [2]; at 50.0 µM 64% | [3]; [7] 2% | [3]; [8] 33% | [3]; at 50.0 µM 51.9% | [4]; [7] -4% | [4]; [8] 40% | [5]; [7] -3% | [6]; [7] 9%
active: [1]; [8] 70% | [1]; at 50.0 µM 78.8% | [4]; at 50.0 µM 77.9% | [5]; [8] 98% | [5]; at 50.0 µM 75.8% | [6]; [8] 97% | [6]; at 50.0 µM 91.2%
